Vaccinia Venus: inhibitors of vaccinia virus (Venus reporter); 0.46% of 330,000 active; Potency, µM (highest dose often 36.5 µM), inactives show at the top dose activity change, negative = inhibition, usual class: inhibitors; AID 720580; Vaccinia virus Venus reporter expression, fluorescence; calls by dose curve; tested in A549 cells; further: potency means the concentration at half of the fitted maximal effect; on the % scale 0 is the no-effect control and ±100 the full control effect; nearly all actives have a fitted effect of over 30% in size
LASV entry inh: Lassa virus entry inhibition; Lassa virus pseudotype entry inhibition, cell reporter; Potency, µM (titrated, usually from 37.9 µM), without a hit: at the highest dose activity change, negative = inhibition, actives largely listed as inhibitors; 1.2% of 300,000 active; AID 540256; calls by dose curve; tested in HEK293 cells; further: potency means the concentration at half of the fitted maximal effect; on the % scale 0 is the no-effect control and ±100 the full control effect; nearly all actives have a fitted effect of over 50% in size
CHX counter: affects cycloheximide protein synthesis inhibition readout, counter-screen; cell reporter, cycloheximide protein synthesis inhibition counterscreen; max response, %; AID 2314; 12% of 300,000 active; in the data active means max response mostly above about 13%, no sharp cut-off; inactive means mostly below about 14%; further: read at 38.3 µM for the half of the compounds with a filed dose; 0% is about no effect
VACV mCherry inh: vaccinia inhibition (mCherry reporter); Vaccinia virus mCherry reporter infection, fluorescence; Potency, µM (titrated, usually from 36.5 µM), inactives show top-dose activity change, negative = inhibition, actives largely listed as inhibitors; 0.63% of 310,000 active; AID 720579; calls by dose curve; tested in A549 cells; further: potency means the concentration at half of the fitted maximal effect; on the % scale 0 is the no-effect control and ±100 the full control effect; nearly all actives have a fitted effect of over 35% in size
Shiga inhibitor: inhibitors of Shiga toxin in Vero cells | Vero cells, Shiga toxin protein synthesis inhibition reporter | inhibition, % at 38.7 µM | 9.2% of 290,000 active | AID 2315; in the data active means inhibition mostly above about 28%, no sharp cut-off; inactive means mostly below about 43%; further: 0% is about no effect
MARV entry inh: Marburg virus entry inhibition; Marburg virus pseudotyped entry inhibition, cell reporter; Potency, µM (titrated, usually from 37.8 µM), inactives show top-dose activity change, negative = inhibition, most hits filed as inhibitors; 1.8% of 300,000 active; calls by dose curve; tested in HEK293 cells; further: potency means the concentration at half of the fitted maximal effect; on the % scale 0 is the no-effect control and ±100 the full control effect
* = called active by the depositor; i = inactive; ? = inconclusive; . = no result shown; [ ] = dose if it differs, or a comment. The entries come from a sample that favours hits as a whole.

SMILES	Vaccinia Venus	LASV entry inh	CHX counter	VACV mCherry inh	Shiga inhibitor	MARV entry inh
Cc1cc(-c2ccccc2)nc(N/N=C/c2ccc(O)cc2)n1	-24%	8.9µM*	.	8.9µM*	.	?
COCCNC(=O)C(=O)Nc1ccc(Cl)cc1C	-8%	-8%	32*	-23%	54*	13%[14.2 µM]
CCOc1ccc(Oc2nc(NC)nc(N3CCOCC3)n2)nn1	-11%	24%[46.1 µM]	.	0%	.	11%[46.1 µM]
CCCCn1ccnc1C(=O)c1ccc(S(=O)(=O)N2CCCC2)cc1	.	.	-2	.	22	.
CCOc1ccc(C(=O)Nc2cccc(C)n2)cc1	-19%	?	25*	-20%	25	8.9µM*
Cc1nn(CC(O)CN2c3ccccc3Sc3ccccc32)c(C)c1Br (stereo unspecified)	?	?	6	?	15	11µM*
CCc1ccc(C2=C(C)C(N3CCC(C(=O)NCCc4ccco4)CC3)=NS2(=O)=O)cc1	-5%[7.34 µM]	0%[46.1 µM]	.	-9%[7.34 µM]	.	.
CCc1ccc2nc(NC(=O)c3cc(C)on3)sc2c1	-37%	?	54*	.	95*	-22%
CCOC(=O)c1c(C)[nH]c(C(=O)CSc2nc(C)cc(C)n2)c1C	-20%	-18%	-2	i	14	-7%
CCCc1nc(SCC(=O)Nc2ccc(N3CCOCC3)cc2)c2ccccc2n1	-19%	13%	0	-11%	-2	0.71µM*
O=C(/C=C/c1ccco1)NCCc1ccc(F)cc1	-9%	19%[46.1 µM]	57*	?	56*	18%[46.1 µM]
Cc1occc1-c1nnc(SCc2cc(=O)n3cc(Br)ccc3n2)n1C	.	?	-5	.	-7	-1%
COc1ccc(CCNC(=O)C2CC(c3ccccc3[N+](=O)[O-])=NO2)cc1 (stereo unspecified)	-6%	.	49*	-3%	52	.
COc1ccc(-c2cn3cccc(C)c3n2)cc1Br	-16%	?	76*	-25%	150*	?
Cc1ccc(-n2c(C)nc3cc(Cl)ccc3c2=O)nc1	-18%	-2%[46.1 µM]	28*	-14%	63*	-2%[46.1 µM]
CC(C)c1ccc(NS(=O)(=O)c2ccc(Cl)nc2)cc1	7.9µM*	-6%	-3	4µM*	-8	12%
CC(C)C[C@@H](COCc1ccc(F)cc1)N1CCN(C(=O)c2cccc(C(F)(F)F)c2)CCC1=O	-8%	.	.	-16%	.	.
COC(=O)C1=C[C@@H](C(=O)OC)[C@@H]2C3=C(C(=O)[C@]2(C)NC(=O)c2ccccc2)[C@H](C)[C@@H]2C(=O)NC(=O)[C@@H]2[C@@H]3C1	.	.	-5	.	-10	.
O=C(Nc1ccc2c(c1)nc1n2CCSC1)c1ccccc1	.	?	40*	.	43*	?
N#Cc1ccccc1OCCCN1CCC(Cc2ccccc2)CC1	.	.	-4	.	-3	.
CCOc1ccccc1C1N=C(N)Nc2nc3ccccc3n21 (stereo unspecified)	-2%	-19%[46.1 µM]	.	6%	.	0%[46.1 µM]
CC(=O)NC(Cc1ccc(O)cc1)C(=O)NCC(N)C(=O)c1ccccc1 (stereo unspecified)	-14%	.	.	-22%	.	.
CCC(C)(C)NC(=O)/C=C/c1cccs1	-20%	8%	11*	i	12	1%
Cc1cc(Cl)ccc1N(CC(=O)N(C)Cc1ccccc1)S(C)(=O)=O	-9%	.	.	i	.	.
CC(=O)Nc1nc(C)c(-c2nc3ccc([N+](=O)[O-])cc3[nH]2)s1	.	.	17*	.	37	.
SMILES	Vaccinia Venus	LASV entry inh	CHX counter	VACV mCherry inh	Shiga inhibitor	MARV entry inh
COc1cccc(NC(=O)c2cccc(NC(=O)c3ccco3)c2)c1	-12%	.	.	0%	.	.
COc1ccc(NC(=O)/C=C/c2cccc(C(F)(F)F)c2)cn1	-22%	?	7	?	-2	?
CCOc1cc(CNc2ccc3c(c2)OCCO3)cc(Br)c1OCC	?	-22%	28*	?	67*	?
COc1ccc(-c2ccc(SCc3cccnc3)nn2)cc1OC	-10%	.	19*	i	39	.
COC(=O)CSc1nnc(CNC(=O)c2ccc(S(=O)(=O)N3CCOCC3)cc2)n1C	-16%	.	6	i	7	.
COc1cccc(CN2CC(C(=O)NCCCc3ccc(C)cc3)CCC2=O)c1 (stereo unspecified)	.	.	19*	.	48	.
CCOC(=O)c1sc(NC(=O)CN2CCN(c3ccc(OC)cc3)CC2)nc1C	-26%	6%[46.1 µM]	-1	?	-6	6%[46.1 µM]
Nc1ccc(Cl)c(Cl)c1	-1%	-12%	.	i	.	-18%[46.1 µM]
COc1ccc(-c2nnc(-c3ccc(OCC(C)C)cc3)o2)cc1	.	2%	19	.	-7	-21%
N#C/C(=C(\O)c1ccco1)c1ccccn1	13%	-5%	31*	.	70*	23%
O=C(NCc1nnc(SCc2ccc(C(F)(F)F)cc2)n1-c1ccccc1)C12CC3CC(CC(C3)C1)C2	-19%	?	0	-15%	-6	11µM*

From PubChem
